The values below come from PubChem BioAssay (Tox21).

Inconclusive results are not listed. More than one record can exist for a structure, and the calls need not agree. Calls of active or inactive are those of the source. Calls come from the whole dose curve.

Test [1] has as its target Acetylcholinesterase (Homo sapiens) (UniProt P22303). The experiment in a line: Acetylcholinesterase (AChE) small molecule antagonists: colormetric cell-based qHTS assay (AID 1347395). Note: nearly all actives have a fitted effect of over 30% in size. Note: potency is the fitted concentration of half-maximal effect. The essentials:
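SH-SY5Y cells attached overnight, exposed to compound 30 min at 37 C, then given DTNB/acetylthiocholine; after 90 min at 37 C, colorimetric thiocholine read gives cellular AChE activity.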

The target is the same in test [2]. Briefly: Acetylcholinesterase (AChE) small molecule antagonists: enzyme-based qHTS assay (AID 1347397). Note: nearly all actives have a fitted effect of over 55% in size. Note: potency is the fitted concentration of half-maximal effect. The following applies: Potency: AChE enzyme activity inhibition; outcome: AChE enzyme activity inhibition. The essentials:
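Colorimetric DTNB readout of acetylthiocholine hydrolysis, 10 min at room temperature, after 30 min room-temperature exposure of 50 mU/mL recombinant human enzyme to compound; DMSO vehicle control.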
In general terms: qHTS replaces the single test concentration by a dilution series.

Test [3] has the same target. The experiment in a line: Acetylcholinesterase (AChE) small molecule antagonists: fluorescence cell-based qHTS assay (AID 1347398). Note: nearly all actives have a fitted effect of over 50% in size. Note: potency is the fitted concentration of half-maximal effect. The following applies: Potency: AChE activity; outcome: AChE activity. In a few lines: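 Cellular AChE activity read as thiocholine from acetylthiocholine hydrolysis, detected by Thiolite Green fluorescence at 490/520 nm after 40 min at room temperature. Compounds were pre-incubated 30 min at 37 C on adherent SH-SY5Y cells.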

Test [4] shares this target. The experiment in a line: Acetylcholinesterase (AChE) small molecule antagonists: enzyme-based qHTS assay with human liver microsomes (AID 1347399). Note: nearly all actives have a fitted effect of over 60% in size. As to conditions: Potency: qHTS inhibition; outcome: qHTS inhibition. The essentials:
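Recombinant human AChE (50 mU/mL in the enzyme mix) and human liver microsomes (0.25 mg/mL final) were preincubated with compound and NADPH (0.25 mg/mL final) for 30 min at 37 C. Acetylthiocholine/DTNB was then added; thiocholine was read colorimetrically after 10 min at room temperature.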
% is set by controls: 0 for no effect and ±100 for the full control effect.

Sequence of Acetylcholinesterase (Homo sapiens) (P22303 whole entry, looked up): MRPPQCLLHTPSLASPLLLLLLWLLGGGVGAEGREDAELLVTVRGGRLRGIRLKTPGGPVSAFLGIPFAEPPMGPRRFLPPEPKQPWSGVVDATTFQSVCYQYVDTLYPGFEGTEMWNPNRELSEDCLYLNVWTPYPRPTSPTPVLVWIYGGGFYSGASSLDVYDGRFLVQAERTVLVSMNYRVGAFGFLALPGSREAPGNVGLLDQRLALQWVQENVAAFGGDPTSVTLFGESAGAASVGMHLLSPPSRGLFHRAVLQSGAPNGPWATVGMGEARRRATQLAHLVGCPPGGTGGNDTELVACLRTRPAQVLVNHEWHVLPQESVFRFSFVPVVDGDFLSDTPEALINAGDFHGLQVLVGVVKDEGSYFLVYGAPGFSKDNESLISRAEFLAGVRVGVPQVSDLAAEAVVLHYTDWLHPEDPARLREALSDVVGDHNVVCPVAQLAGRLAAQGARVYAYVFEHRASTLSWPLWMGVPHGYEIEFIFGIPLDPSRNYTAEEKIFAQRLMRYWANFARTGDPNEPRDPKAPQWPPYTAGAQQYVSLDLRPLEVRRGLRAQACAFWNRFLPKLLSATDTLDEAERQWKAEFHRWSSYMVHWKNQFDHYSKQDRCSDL

With `O=S(=O)(O)c1ccc(N=Nc2c(O)ccc3cc(S(=O)(=O)O)ccc23)cc1`, the Potency entry in test [1], in test [2], in test [3] and in test [4] was “inactive” each time.

On to `O=C(O)c1cccc(Cl)c1Cl`, for which the Potency result in test [1], in test [2], in test [3] and in test [4] was “inactive” throughout.

Regarding `CC1(C)[C@H]2CC[C@](C)(C2)[C@H]1O`, the Potency result in test [1], in test [2], in test [3] and in test [4] was “inactive” each time.

Consider `CCCCCC(CO)CCC` (stereo not given), for which the Potency result in test [1], in test [2], in test [3] and in test [4] was “inactive” in each case.

`O=C(O)/C=C/c1cnc[nH]1`: the Potency entry in test [1], in test [2], in test [3] and in test [4] was “inactive” in each case.

On to `CC1=C(C=O)C(C)(C)CC=C1`, for which the Potency result in test [1], in test [2], in test [3] and in test [4] was “inactive” each time.

Take `Nc1ccc(S(=O)(=O)NC(=O)c2ccccc2)cc1`: the Potency entry in test [1], in test [2], in test [3] and in test [4] was “inactive” each time.

For the compound `CC(=O)Nc1ccc(C(=O)O)cc1`, the Potency result in test [1], in test [2], in test [3] and in test [4] was “inactive” in each case.

Take `Cc1nc2ccccc2c(=O)o1`: the Potency result in test [1], in test [2], in test [3] and in test [4] was “inactive” in each case.

Consider `C=C(C)C(=O)OCCOCCOCCOCCOC(=O)C(=C)C`, for which the Potency result in test [1], in test [2], in test [3] and in test [4] was “inactive” in each case.

As to `Nc1ncnc(Nc2ccccc2)n1`, the Potency entry in test [1], in test [2], in test [3] and in test [4] was “inactive” each time.

For the compound `CC(CNC1CCCCC1)OC(=O)c1ccccc1` (stereo not given), the Potency entry in test [1], in test [2], in test [3] and in test [4] was “inactive” each time.

Regarding `CCCc1ccccc1O`, the Potency result in test [1], in test [2], in test [3] and in test [4] was “inactive” each time.

`CCN(CCO)CCCC(C)Nc1ccnc2cc(Cl)ccc12` (stereo not given): in test [1], the activity, negative = inhibition was -5.02% [at 10.5 µM] (inactive). The activity change, negative = inhibition was -2.76% [at 10.5 µM] (inactive) in test [2], -7.12% [at 10.5 µM] (inactive) in test [3] and -0.168% [at 10.5 µM] (inactive) in test [4].

With `Cc1cccc(C)c1NC(=O)CN1CCCCCC1`, the Potency entry in test [1], in test [2], in test [3] and in test [4] was “inactive” throughout.

Take `CCCCCCOCCO`: the Potency result in test [1], in test [2], in test [3] and in test [4] was “inactive” each time.

On to `COC(=O)CCCCCCCC(=O)OC`, for which the Potency result in test [1], in test [2], in test [3] and in test [4] was “inactive” throughout.

Turning to `CC(CCO)CCCC(C)(C)O` (stereo not given), the Potency entry in test [1], in test [2], in test [3] and in test [4] was “inactive” each time.

Regarding `CC(=O)C(=O)CC(C)C`, the Potency entry in test [1], in test [2], in test [3] and in test [4] was “inactive” in each case.

Consider `CCOc1cc([N+](=O)[O-])c(OCC)cc1N1CCOCC1`, for which the Potency entry in test [1], in test [2], in test [3] and in test [4] was “inactive” throughout.

With `O=C1c2ccccc2C(=O)c2c1ccc(O)c2O`, the Potency result in test [1], in test [2], in test [3] and in test [4] was “inactive” each time.

For `FC(F)(F)c1ccccc1`, the Potency entry in test [1], in test [2], in test [3] and in test [4] was “inactive” throughout.

Take `O=c1[nH]cnc2[nH]ncc12`: the Potency entry in test [1], in test [2], in test [3] and in test [4] was “inactive” throughout.

Take `CCN=C1C=CC(=C(c2ccc(N(CC)CC)cc2)c2ccc(N(CC)CC)cc2)c2ccccc21`: the values for the Potency in test [1], in test [2] and in test [3] were 62.9 µM (active), 19.9 µM (active) and 39.7 µM (active), respectively. The Potency result in test [4] was “inactive”.

Take `C=CC(=O)N1CCOCC1`: the Potency entry in test [1], in test [2], in test [3] and in test [4] was “inactive” in each case.

Take `CNCCCCOc1ccccc1Cc1ccccc1`: the Potency result in test [1], in test [2], in test [3] and in test [4] was “inactive” in each case.

Consider `O=c1[nH]c2ccc(Cl)cc2o1`, for which the Potency entry in test [1], in test [2], in test [3] and in test [4] was “inactive” in each case.

In the case of `COc1cc2c(cc1OC)-c1cc(=Nc3c(C)cc(C)cc3C)n(C)c(=O)n1CC2`, the Potency result in test [1], in test [2], in test [3] and in test [4] was “inactive” in each case.

With `Cc1c(-c2cccnc2)c2ccccc2n1CCCCC(=O)O`, the Potency entry in test [1], in test [2], in test [3] and in test [4] was “inactive” each time.

For `CC(=O)Nc1nnc(S(N)(=O)=O)s1`, the Potency entry in test [1], in test [2], in test [3] and in test [4] was “inactive” each time.

For the compound `CC[C@H](NC(C)C)[C@H](O)c1ccc(O)c2[nH]c(=O)ccc12`, the Potency result in test [1], in test [2], in test [3] and in test [4] was “inactive” each time.

For the compound `CCCCCCCC(=O)OCC`, the Potency entry in test [1], in test [2], in test [3] and in test [4] was “inactive” throughout.

Take `CC/C=C(\C(=O)N[C@@H]1C(=O)N2C(C(=O)OCOC(=O)C(C)(C)C)=C(COC(N)=O)CS[C@H]12)c1csc(N)n1`: the Potency entry in test [1], in test [2], in test [3] and in test [4] was “inactive” each time.

Regarding `O=C=NCCCCCCN=C=O`, the Potency result in test [1], in test [2], in test [3] and in test [4] was “inactive” throughout.

For the compound `NC(=O)COCCN1CCN(C(c2ccccc2)c2ccc(Cl)cc2)CC1` (stereo not given), the Potency entry in test [1], in test [2], in test [3] and in test [4] was “inactive” throughout.

`CCC(C)N` (stereo not given): the Potency result in test [1], in test [2], in test [3] and in test [4] was “inactive” throughout.

Turning to `OC[C@@H](O)[C@@H](O)[C@H](O)[C@H](O)CO`, the Potency result in test [1], in test [2], in test [3] and in test [4] was “inactive” in each case.

Regarding `C=CC(=O)OCCC(=O)O`, in test [1], the Potency is 82.3 µM (active) and inactive. Besides, the Potency result in test [2], in test [3] and in test [4] was “inactive” throughout.

Regarding `CN(C)CCc1c[nH]c2ccc(C[C@H]3COC(=O)N3)cc12`, the Potency result in test [1], in test [2], in test [3] and in test [4] was “inactive” in each case.

On to `CCCCCCCCCCCCCC(=O)OCC`, for which the Potency entry in test [1], in test [2], in test [3] and in test [4] was “inactive” in each case.

For `Oc1ccc(O)cc1`, the Potency entry in test [1], in test [2], in test [3] and in test [4] was “inactive” each time.

With `NC(CCC(=O)O)C(=O)O` (stereo not given), the Potency result in test [1], in test [2], in test [3] and in test [4] was “inactive” each time.

Consider `CCCCCCCC(=O)[O-].CCCCCCCC(=O)[O-].[Zn+2]`, for which the Potency result in test [1], in test [2], in test [3] and in test [4] was “inactive” in each case.

Turning to `CC(CC(C#N)(c1ccccc1)C(C)C)N(C)C` (stereo not given), the Potency entry in test [1], in test [2], in test [3] and in test [4] was “inactive” in each case.

With `CC(C)c1ccc2cc(C(C)C)ccc2c1`, the Potency entry in test [1], in test [2], in test [3] and in test [4] was “inactive” each time.

Turning to `CN(C)CCOCCN(C)C`, the Potency entry in test [1], in test [2], in test [3] and in test [4] was “inactive” in each case.

Regarding `CNC1CCCN(c2c(F)cc3c(=O)c(C(=O)O)cn(C4CC4)c3c2OC)C1` (stereo not given), the Potency result in test [1], in test [2], in test [3] and in test [4] was “inactive” in each case.

With `CC(C)c1cccc(C(C)C)c1`, the Potency entry in test [1], in test [2], in test [3] and in test [4] was “inactive” throughout.

On to `C=C[Si](OC(=C)C)(OC(=C)C)OC(=C)C`, for which the Potency result in test [1], in test [2], in test [3] and in test [4] was “inactive” in each case.

For `Oc1cccc2[nH]ccc12`, the Potency result in test [1], in test [2], in test [3] and in test [4] was “inactive” throughout.

With `Cc1cc(NC(=O)C2=C(O)c3ccccc3S(=O)(=O)N2C)no1`, the Potency entry in test [1], in test [2], in test [3] and in test [4] was “inactive” in each case.

For the compound `CCCCSCCCC`, the Potency entry in test [1], in test [2], in test [3] and in test [4] was “inactive” in each case.

For `Cc1c(C(=O)O)cccc1[N+](=O)[O-]`, the Potency entry in test [1], in test [2], in test [3] and in test [4] was “inactive” throughout.

Consider `O=C(Nc1ccc(Cl)cc1)Nc1ccc(Cl)c(Cl)c1`, for which the Potency entry in test [1], in test [2], in test [3] and in test [4] was “inactive” throughout.

For `CC(C)OC(=O)c1cc(C(=O)OC(C)C)cc([N+](=O)[O-])c1`, the Potency entry in test [1], in test [2], in test [3] and in test [4] was “inactive” each time.

Take `COCCOC(=O)CC#N`: the Potency entry in test [1], in test [2], in test [3] and in test [4] was “inactive” each time.

For the compound `CCCCCCCCCCCC(=O)OC[C@@H](O)[C@H]1OC[C@H](OCCO)[C@H]1OCCO`, the Potency entry in test [1], in test [2], in test [3] and in test [4] was “inactive” each time.

Consider `C=COCCCCO`, for which the Potency entry in test [1], in test [2], in test [3] and in test [4] was “inactive” in each case.

Regarding `CCCCCCCC(=O)OC`, the Potency result in test [1], in test [2], in test [3] and in test [4] was “inactive” throughout.

Take `COC(=O)c1ccc(C=O)cc1`: the Potency result in test [1], in test [2], in test [3] and in test [4] was “inactive” in each case.
